NadD block – blocks S. aureus nicotinate mononucleotide adenylyltransferase; purified NadD enzyme, colorimetric absorbance read-out; inhibition, % at 20 µM; 360,000 tested, 0.78% active; AID 602399; in the data active means inhibition above about 26%
PP5 inh – PP5 (human) phosphatase inhibition; P53041; purified PP5c, OMFP substrate fluorescence; inhibition, % at 6.7 µM; 320,000 tested, 0.18% active; AID 1987;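 active means inhibition above the campaign's mean inhibition across all tested compounds plus 3 SD, cut at about 9.5% in these data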
Rpn11 block – Rpn11 (human) deubiquitinase inhibition; AID 588493; human 26S proteasome, Ub4-pepOG fluorescence polarization; 20S core pre-blocked with epoxomicin; inhibition, % at 20 µM; O00487; 360,000 tested, 0.59% active;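 active means inhibition at 20 µM, scaled to each plate's controls, above about 33%, limit read from the data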
Target sequence (O00487 whole entry, looked up): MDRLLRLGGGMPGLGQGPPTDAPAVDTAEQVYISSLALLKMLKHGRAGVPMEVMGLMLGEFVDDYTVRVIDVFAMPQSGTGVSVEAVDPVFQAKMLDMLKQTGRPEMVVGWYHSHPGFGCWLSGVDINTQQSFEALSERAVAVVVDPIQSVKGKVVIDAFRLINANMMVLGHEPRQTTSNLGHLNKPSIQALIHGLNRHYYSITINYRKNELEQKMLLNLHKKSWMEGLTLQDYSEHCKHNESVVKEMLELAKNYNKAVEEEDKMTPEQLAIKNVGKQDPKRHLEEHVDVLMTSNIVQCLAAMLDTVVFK
PREPL inhibitor – inhibits the human prolyl oligopeptidase-like enzyme; recombinant PREPL, fluorescence polarization activity-based probe; inhibition, % at 5.96 µM; 320,000 tested, 0.68% active; AID 2751; in the data active means inhibition above about 43%
PP1 inh – counter-screen for PP5 inhibitors: inhibitors of human PP1-alpha. purified PP1alpha, OMFP fluorescence. 320,000 tested, 0.9% active. inhibition, % at 6.7 µM;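 active means inhibition above the mean inhibition of all tested compounds plus 3 SD, computed separately for each screening campaign, cut at about 15% in these data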
Target sequence (P62136 whole entry, looked up): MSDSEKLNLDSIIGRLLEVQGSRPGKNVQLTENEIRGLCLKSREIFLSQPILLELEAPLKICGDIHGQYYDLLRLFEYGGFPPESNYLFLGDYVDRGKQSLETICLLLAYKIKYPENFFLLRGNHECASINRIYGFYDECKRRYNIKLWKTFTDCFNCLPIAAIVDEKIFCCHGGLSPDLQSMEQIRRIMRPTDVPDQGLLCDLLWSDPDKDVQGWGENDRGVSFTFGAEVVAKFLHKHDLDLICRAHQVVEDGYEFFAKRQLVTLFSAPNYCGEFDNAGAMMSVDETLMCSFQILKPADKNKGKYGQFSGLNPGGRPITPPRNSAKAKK
Rpn11 confirm – confirmation of human proteasome Rpn11 inhibitors | shares compounds with Rpn11 block | purified human 26S proteasome, Ub4-pepOG fluorescence polarization; proteasome pretreated with epoxomicin | inhibition, % at 20 µM | 1,900 tested, 29% active | AID 602318
MMP-2 inh – MMP-2 (human) inhibition counter-screen | AID 602330 | inhibition, % at 20 µM | recombinant MMP-2, FRET peptide cleavage fluorescence | shares compounds with Rpn11 block | 1,900 tested, 4% active;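 further: human MMP-2 activated beforehand with APMA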
Thrombin inh – counter-screen for RPN11 inhibitors: inhibition of bovine thrombin; shares compounds with Rpn11 block; bovine thrombin cleavage of Ub4-pepOG, fluorescence polarization; inhibition, % at 20 µM; 1,900 tested, 13% active;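 active means mean inhibition at least 40% at 20 µM, or signal 3 deviations below plate average, so some actives read negative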
Hits are given with their value; 0 = inactive; - = no result shown; + = active, no number; ! = not active in a repeat. Hits are enriched below; roughly 2.4% of the tested compounds scored in any of these assays. Unless noted, no stated cut-off is given here; in the data, active means inhibition above about 40%; inactive means the rest.

SMILES | NadD block | PP5 inh | Rpn11 block | PREPL inhibitor | PP1 inh | Rpn11 confirm | MMP-2 inh | Thrombin inh
CCC(C)(C(=O)Nc1ccc2c(c1)OCCO2)N(C(C)=O)c1ccc(C(N)=O)cc1 (stereo not drawn) | 0 | 0 | 50.9 | 0 | 0 | 0 | 0 | 0
C=CCc1cc(/C=C2/NC(=S)NC2=O)cc(OC)c1O | 0 | 0 | 47.1 | 0 | 0 | 0 | 0 | 0
O=C(NC(=S)Nc1ccc(N2CCOCC2)cc1)c1ccco1 | 0 | 0 | 0 | 0 | 0 | - | - | -
CC1(O)C(=O)C=C2C=C(C3CC3)OC=C2C1=O (stereo not drawn) | - | 0 | - | 0 | 0 | - | - | -
COC(=O)c1ccccc1NC(=O)CN1CCN(Cc2ccccc2)CC1 | 0 | 0 | 37 | 0 | 0 | 0 | 0 | 0
COc1ccc(-n2ccc(=O)c(C(=O)Nc3ccc(S(=O)(=O)Nc4nccs4)cc3)n2)cc1 | 0 | 0 | 48 | 0 | 0 | 0 | 68 | 0
N#C/C(=C\c1ccc(OC(=O)c2ccc(Br)s2)cc1)c1nc2ccccc2[nH]1 | 0 | 0 | 58 | 0 | 0 | 0 | 0 | 0
CCOC(=O)c1ccc(N(C(=O)CNC(=O)c2ccco2)C(C(=O)NCC2CCCO2)c2ccc(OC)c(OC)c2)cc1 (stereo not drawn) | 0 | 0 | 0 | 0 | 0 | - | - | -
CC(CCc1ccccc1)NCc1cccc2ccccc12 (stereo not drawn) | 0 | 0 | 0 | 0 | 0 | - | - | -
CCC(C)C(=O)Nc1nc(-c2ccc3c(c2)NC(=O)CO3)cs1 (stereo not drawn) | 0 | 0 | 0 | 0 | 0 | - | - | -
COc1ccccc1CNc1nc(Nc2ccc(C)cc2C)c2sccc2n1 | 0 | - | 0 | - | - | - | - | -
CCOC(=O)C1CCCN(C2=NC(=O)/C(=C/c3ccc(O)c(OC)c3)S2)C1 (stereo not drawn) | 0 | 0 | 76.4 | 0 | 0 | 43.0 | 0 | 0
COc1ccc(NS(=O)(=O)c2cc([N+](=O)[O-])ccc2N/N=C/c2c(C)[nH]c3ccccc23)cc1 | 0 | - | 65 | - | - | 44 | 0 | 0
Cc1cc(C)cc(C(=O)N2CCC3(CC2)NCCc2[nH]cnc23)c1 | 0 | 0 | 0 | 0 | 0 | - | - | -
COc1ccc(S(=O)(=O)N2CCN(C(=O)C3COc4ccccc4O3)CC2)cc1 (stereo not drawn) | 0 | 0 | 86 | 0 | 0 | 65 | 0 | 58
C[C@H](CO)N1C[C@H](C)[C@@H](CN(C)Cc2cccnc2)Oc2ncc(-c3cccc(C#N)c3)cc2C1=O | 0 | - | 0 | - | - | - | - | -
CC(=O)Nc1cccc(C(=O)OCC(=O)Nc2c(C)nn(-c3ccccc3)c2C)c1 | 0 | 0 | 0 | 0 | 0 | - | - | -
CCn1c(=N)c(S(=O)(=O)c2ccc(Cl)cc2)cc2c(=O)n3ccccc3nc21 | - | 0 | - | 0 | 0 | - | - | -
Nc1cccc2[nH]c(C(F)(F)F)nc12 | 0 | 0 | 54 | 0 | 0 | 0 | 0 | 0
COC(=O)c1ccc2nc(-c3ccc(OC)c(OC)c3)c(Cc3ccc(OC)cc3C)n2c1 | 0 | - | 0 | - | - | - | - | -
COc1ccc(OC)c(/C=N\NC(=O)c2cc3c(ccc4ccccc43)o2)c1 | 0 | 0 | 0 | 0 | 0 | - | - | -
CCCCN=c1scc(-c2ccc3c(c2)NC(=O)CO3)n1N=C1CCCC1 | 0 | 0 | 55 | 0 | 0 | 42 | 0 | 0
CCc1ccc(-n2c(O)c(C=NCCN(CC)CC)c(=O)[nH]c2=O)cc1 | 0 | - | 75.2 | - | - | 0 | 0 | 0
COC(=O)c1c(NC(=O)c2ccc(S(=O)(=O)N3CC(C)OC(C)C3)cc2)sc2c1CCN(C)C2 (stereo not drawn) | 0 | - | 69.4 | - | - | 92.7 | 0 | 0
O=C(c1cccc(S(=O)(=O)Nc2ccc(F)cc2)c1)N1CCCC1 | 0 | 0 | 0 | 0 | 0 | - | - | -
SMILES | NadD block | PP5 inh | Rpn11 block | PREPL inhibitor | PP1 inh | Rpn11 confirm | MMP-2 inh | Thrombin inh
CC1=CC(=C(C#N)C#N)c2ccccc2N1C | 0 | 0 | 43.0 | 0 | 0 | 125.2 | 0 | 55.7
C[C@H](c1ccccc1)N1C[C@H](COCc2ccccc2)Oc2cc(N3CC[C@@H](O)C3)ccc2S1(=O)=O | 0 | - | - | - | - | - | - | -
COc1ccc(C(=O)OCC(=O)Nc2sccc2C(N)=O)cc1[N+](=O)[O-] | 0 | 0 | 0 | 0 | 0 | - | - | -
CC(C)(C)OC(=O)n1cccc1/C=C1\c2ccccc2C(=O)N1c1ccccc1 | 0 | - | 41 | - | - | 0 | 0 | 0
COc1ccc(CN2C=C3C(=O)C(C)(OC(=O)CCc4ccccc4)C(=O)C=C3C=C2c2ccc(C#N)cc2)cc1 (stereo not drawn) | 0 | 0 | 0 | 0 | 0 | - | - | -
Cc1ccc(S(=O)(=O)Nc2cc(Cl)c(O)c3ncccc23)cc1 | 0 | 0 | 72 | 0 | 0 | 76 | 52 | 0
Oc1ccc(Cl)c2cccnc12 | 0 | - | 0 | - | - | - | - | -
O=C(O)c1ccc(COc2ccccc2C=C2C(=O)c3ccccc3C2=O)cc1 | 0 | 0 | 46.3 | 0 | 0 | 65.9 | 0 | 0
CCCCc1ccc(NC(=O)CC(C)=O)cc1 | 0 | 0 | 59.1 | 0 | 0 | 0 | 0 | 0
COCc1c(C(=O)OCC(=O)NCCc2ccc(S(N)(=O)=O)cc2)oc2ccccc12 | 0 | 0 | 0 | 0 | 0 | - | - | -
COc1ccc(-c2cc(NC=O)c3ncc(-c4ccc(C(C)=O)cc4)n3c2)cn1 | 0 | - | 55 | - | - | 0 | 0 | 0
Cc1cccc(C(C)C)c1NC(=O)COC(=O)CCC(=O)N(CC(C)C)c1c(N)n(CC(C)C)c(=O)[nH]c1=O | 0 | - | 0 | - | - | - | - | -
Cc1cc(/C=C2\C(=N)N3N=C(c4ccco4)SC3=NC2=O)c(C)n1Cc1ccccc1 | 0 | 0 | 0 | 0 | 0 | - | - | -
COC(=O)[C@]12CCCCC=C1N(Cc1ccco1)C(=O)[C@H](CC(=O)NCc1ccc(C)o1)C2 | 0 | - | - | - | - | - | - | -
N#Cc1c(-c2cccs2)nc(SCC(=O)c2cccs2)[nH]c1=O | 0 | 0 | 47 | 0 | 0 | 68 | 0 | 44
COC(=O)c1ccc(C23CC4(C2)[C@H](CN(Cc2cccnc2)[C@@H]4c2ccccc2)C3c2ccccc2)cc1 (stereo partly drawn) | 0 | 0 | 44 | 0 | 0 | 0 | 0 | 0
CCOC(=O)c1sc2nc(C)n(N)c(=O)c2c1C | 0 | 0 | 0 | 0 | 0 | - | - | -
CCN=c1scc(-c2ccc3c(c2)NC(=O)CO3)n1N=C1CCCC1 | 0 | 0 | 44! | 0 | 0 | 0 | 0 | 0
O=C(N/N=C/c1ccccc1F)c1cc2c(ccc3ccccc32)o1 | 0 | 0 | 149 | 0 | 0 | 99 | 0 | 0
O=C(NCC(O)c1nc2ccccc2[nH]1)c1cc2ccccc2[nH]1 (stereo not drawn) | 0 | - | 0 | - | - | - | - | -
CC(C)Oc1cccc(C(=O)C2CCCN(Cc3cnc(N4CCOCC4)s3)C2)c1 (stereo not drawn) | 0 | 0 | 0 | 0 | 0 | - | - | -
Oc1c(Cl)cc(Cl)c2cccnc12 | 0 | - | 54 | - | - | 0 | 0 | 0
CC1=Nc2ccc(C)cc2/C1=C/c1c(N)n2oc(C)cc2nc1=O | 0 | 0 | 70 | 0 | 0 | 59 | 0 | 0
CC1(OC(=O)C2CCCC2)C(=O)C=C2C=C(c3ccsc3)N(Cc3ccc4c(c3)OCO4)C=C2C1=O (stereo not drawn) | 0 | 0 | 0 | 0 | 0 | - | - | -

Assay outcomes as filed in PubChem BioAssay.
